Results taken from PubChem BioAssay (NCATS).
Inconclusive results are not listed. A call without a number means that no potency is given here. Values without a mark were called inactive. Calls of active or inactive are those of the source. Calls come from the whole dose curve; as a rule, active = well fitted curve in the direction sought with a large enough effect; inconclusive = small, poorly fitted or top-dose-only effect, or another doubt; inactive = no such curve, though single readings can be large; an effect the other way counts as inactive or inconclusive.

Key:
[1] = system: Hek293T; assay: Primary qHTS to identify gynecologic anti-cancer compounds using libraries of approved drugs and bioactive compounds (AID 1345084); details: Gynecologic cancer cell panel viability, ATPlite luminescence, 48 h, control line for the selectivity index; series mostly up to 57.5 µM; note: nearly all actives have a fitted effect of over 55% in size
Method in brief: (§1)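 Five-point cytotoxicity, 48 h drug exposure at 37 C, 5% CO2, on cells seeded 16 h beforehand. ATP content read by ATPlite luminescence.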

[2] = system: JEG-3; assay: as above; details: Gynecologic cancer cell panel viability, ATPlite luminescence, 48 h; series mostly up to 57.5 µM
Method in brief: as §1

[3] = system: OV90; assay: as above; details: Gynecologic cancer cell panel viability, ATPlite luminescence, 48 h; series mostly up to 57.5 µM
Method in brief: as §1

[4] = system: PA-1; assay: as above; details: Gynecologic cancer cell panel viability, ATPlite luminescence, 48 h; series mostly up to 57.5 µM
Method in brief: as §1

[5] = system: SKOV3; assay: as above; details: Gynecologic cancer cell panel viability, ATPlite luminescence, 48 h; series mostly up to 57.5 µM
Method in brief: as §1

[6] = system: Tov-21-G; assay: as above; details: Gynecologic cancer cell panel viability, ATPlite luminescence, 48 h; series mostly up to 57.5 µM
Method in brief: as §1

[7] = system: Tov112D; assay: as above; details: Gynecologic cancer cell panel viability, ATPlite luminescence, 48 h; series mostly up to 57.5 µM
Method in brief: as §1

[8] = Drug repurposing screens with cells derived from glioblastoma tumor samples (AID 1345199); details: GBM patient neurospheres viability, ATP luminescence, 48 h; for Potency: tumour line A; for all read-outs here: nearly all actives have a fitted effect of over 40% in size
Method in brief: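 Primary testing used CD133+ neurospheres from four GBM patients, seven concentrations, 48 h exposure and ATP-based viability; confirmation added three slower-growing patient lines.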

[9] = at 45.9 µM (top of the series), tumour line B
[10] = at 45.9 µM (top of the series), tumour line D
[11] = at 46.1 µM (top of the series), tumour line C
Potency is the fitted concentration of half-maximal effect.

Structure (SMILES)	Potency [1]	Potency [2]	Potency [3]	Potency [4]	Potency [5]	Potency [6]	Potency [7]	activity, negative = cell killing ([8]; at 20 µM (top of the series), tumour line C) [%]	activity, negative = cell killing ([8]; at 21.2 µM (top of the series), tumour line B) [%]	activity, negative = cell killing ([8]; at 21.2 µM (top of the series), tumour line D) [%]	Potency [8]	activity, negative = cell killing [8, 9] [%]	activity, negative = cell killing [8, 10] [%]	activity, negative = cell killing [8, 11] [%]
CCO[C@@H]1O[C@H](C(COCc2ccccc2)OCc2ccccc2)[C@H](OCc2ccccc2)[C@H]1O (stereo partly specified)	inactive	inactive	inactive	inactive	inactive	inactive	inactive	-1.34	-8.94	-23.7	14.1 µM (active)	–	–	–
O=C(N/N=C/c1ccc([N+](=O)[O-])o1)c1ccc(O)cc1	25.1 µM (active)	inactive	22.4 µM (active)	20 µM (active)	14.1 µM (active)	–	–	–	–	–	–	–	–	–
O=C1OC2(c3ccccc31)c1cc(Br)c(O)c(Br)c1Oc1c2cc(Br)c(O)c1Br	inactive	inactive	inactive	inactive	inactive	inactive	inactive	–	–	–	–	-12.6	-6.67	-34.7
O=S(c1cc(Cl)cc(Cl)c1O)c1cc(Cl)cc(Cl)c1O	inactive	inactive	inactive	inactive	inactive	inactive	inactive	–	–	–	28.2 µM (active)	-23.8	-25	-26.7
CC(=O)O[C@]1(C(C)=O)CC[C@H]2[C@@H]3C=C(Cl)C4=CC(=O)CC[C@]4(C)[C@H]3CC[C@@]21C	inactive	inactive	inactive	inactive	inactive	inactive	inactive	–	–	–	–	-21.1	–	–
CCCCCCCCCCCCCCC[C@H](O)[C@@H](N)CO	inactive	inactive	inactive	inactive	inactive	inactive	inactive	–	–	–	–	–	–	–
NC(=S)N/N=C/c1cccnc1	inactive	inactive	inactive	inactive	inactive	inactive	inactive	–	–	–	–	-6.47	0.861	-3.6
COC(=O)C(c1ccccc1Cl)N1CCc2sccc2C1 (stereo unspecified)	inactive	inactive	inactive	inactive	inactive	inactive	inactive	–	–	–	28.2 µM (active)	-13.2	-12.6	2.17
c1ccc(-c2nc[nH]c2-c2ccccc2)cc1	inactive	inactive	inactive	inactive	inactive	inactive	inactive	–	–	–	–	-16.2	–	–
CC(=O)Nc1ccc(S(=O)(=O)Nc2ccc([N+](=O)[O-])cc2)cc1	inactive	inactive	inactive	inactive	inactive	inactive	inactive	–	–	–	–	-8.95	-28.3	10.9
